Source: PubChem BioAssay (National Center for Advancing Translational Sciences (NCATS))
Only some compounds are listed: those with a hit (about 12% of all), similar ones and a draw of the others.
BAZ2B block – inhibitors of human BAZ2B bromodomain | Potency, µM (series often up to 114 µM), for the others: top-dose activity change, negative = inhibition, usual class: inhibitors | Q9UIF8 | AID 504333 | 4.4% of 360,000 active | AlphaScreen BAZ2B-H3K14Ac peptide displacement; note: % is set by controls: 0 for no effect and ±100 for the full control effect; nearly all actives have a fitted effect of over 60% in size
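Protein-peptide AlphaScreen: BAZ2B 50 nM, b-H3K14Ac 50 nM, 1x PBS pH 7.4 + 0.01% Tween-20. Preincubation 30 min RT; cpd 30 min RT (top 110 uM); beads 20 min RT, light-protected.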
PLK1 PBD block – PLK1 (human) polo-box domain binding inhibition | P53350 | Plk1 PBD binding of FITC phosphopeptide, fluorescence polarization | Potency, µM, without a hit: max response, negative = inhibition, usual class: inhibitors | 2.8% of 360,000 active; note: series mostly up to about 57 µM; % is set by controls: 0 for no effect and ±100 for the full control effect; nearly all actives have a fitted effect of over 65% in size
Target sequence (P53350 whole entry, looked up, the tested form may be a part): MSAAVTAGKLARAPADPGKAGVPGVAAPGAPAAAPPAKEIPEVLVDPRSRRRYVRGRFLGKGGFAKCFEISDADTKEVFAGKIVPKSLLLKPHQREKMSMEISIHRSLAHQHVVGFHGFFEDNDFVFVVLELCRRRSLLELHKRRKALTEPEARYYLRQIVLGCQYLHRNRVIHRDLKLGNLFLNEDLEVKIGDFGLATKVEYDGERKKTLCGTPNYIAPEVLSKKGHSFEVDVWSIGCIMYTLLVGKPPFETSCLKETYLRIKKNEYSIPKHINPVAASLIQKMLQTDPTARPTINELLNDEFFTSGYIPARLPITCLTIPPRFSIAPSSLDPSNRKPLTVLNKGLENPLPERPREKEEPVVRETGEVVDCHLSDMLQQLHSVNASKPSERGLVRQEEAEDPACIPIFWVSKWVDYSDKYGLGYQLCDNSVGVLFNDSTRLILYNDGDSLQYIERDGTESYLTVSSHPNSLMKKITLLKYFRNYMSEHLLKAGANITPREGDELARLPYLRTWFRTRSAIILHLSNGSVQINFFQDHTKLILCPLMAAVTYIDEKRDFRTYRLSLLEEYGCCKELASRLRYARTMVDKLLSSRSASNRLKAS
HP1b binding inh – blocks HP1-beta chromodomain binding to methylated histone tails; Potency, µM (top dose mostly 114 µM), without a hit: at the highest dose activity change, negative = inhibition, actives largely listed as inhibitors; AID 540317; AlphaScreen HP1-beta / biotin-H3K9me3 peptide binding; 0.56% of 390,000 active; note: nearly all actives have a fitted effect of over 70% in size
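Compound inhibition of the preformed complex between 50 nM HP1-beta and 50 nM biotinylated H3K9me3 peptide was read by AlphaScreen. Buffer was PBS pH 7.4 with 0.01% Tween-20. Incubations ran 30 min at room temperature, with 10 ug/mL donor/acceptor beads.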
G9a inh – blocks human histone lysine methyltransferase G9a | 8.8% of 350,000 active | G9a H3K9 monomethylation, AlphaScreen, 2 h | Q96KQ7 | Potency, µM (series often up to 102 µM), for inactives: at the highest dose activity, negative = inhibition, actives largely listed as inhibitors; note: % is set by controls: 0 for no effect and ±100 for the full control effect; nearly all actives have a fitted effect of over 75% in size
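Methyltransferase reactions run at room temperature for 2 h (20 nM enzyme, 500 nM biotin-H3K9 peptide, 20 uM SAM) after a 15 min compound preincubation; product detected by AlphaScreen beads and anti-H3K9me1 antibody.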
JMJD2A Tudor – inhibitors of human JMJD2A Tudor domain; AlphaScreen JMJD2A-Tudor / H3K4me3 peptide binding; 4.4% of 390,000 active; Potency, µM (series often up to 114 µM), for the others: top-dose activity change, negative = inhibition, actives largely listed as inhibitors; note: % is set by controls: 0 for no effect and ±100 for the full control effect; nearly all actives have a fitted effect of over 50% in size
Sfp PPTase inh – blocks B. subtilis Sfp PPTase activity; Q9F4F7; Biochemical Sfp PPTase activity, qHTS; Potency, µM, for inactives: largest response in the series, negative = inhibition, actives largely listed as inhibitors; 3.5% of 310,000 active; AID 1490;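 note: the enzyme is Sfp with the accession as filed and its product quenches rhodamine fluorescence; 0% = enzyme reaction without inhibitor and -100% = no enzyme wells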
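After 15 min at room temperature with compound, 15 nM Sfp received 5 uM rhodamine-CoA plus 12.5 uM BHQ-2-ybbR (50 mM Hepes pH 7.6, 10 mM MgCl2). Rate came from the fluorescence difference over 30 min, ex 525/em 598 nm.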
* marks the source's active call; other numbers are inactive results; ? = inconclusive; nt = not tested or not shown; [ ] = dose if it differs, or a comment. Calls come from the whole dose curve; as a rule, active = well fitted curve in the direction sought with a large enough effect; inconclusive = small, poorly fitted or top-dose-only effect, or another doubt; inactive = no such curve, though single readings can be large; an effect the other way counts as inactive or inconclusive. Potency is the fitted concentration of half-maximal effect.

SMILES | BAZ2B block | PLK1 PBD block | HP1b binding inh | G9a inh | JMJD2A Tudor | Sfp PPTase inh
COC(=O)[C@@]1(Cc2ccc(OC)cc2)[C@H]2c3cc(C(=O)N(C)C)n(Cc4ccc(C)c(F)c4F)c3C[C@H]2CN1C(=O)c1ccccc1 | nt | nt | nt | nt | nt | -15%
O=C1C=C(c2ccc(C(=O)O)cc2)C[C@@H](c2ccc3c(c2)OCO3)C1 | 50µM* | -21% | 1% | 2%[0.501 µM] | 79µM* | nt
COc1ccc(C(=O)NC(=S)N(Cc2ccccc2)Cc2ccccc2)cc1 | 8.9µM* | -11% | ? | 59%[12.7 µM] | 56µM* | 5%
CC(=Nc1ccccc1O)c1sc2ccccc2c1O | ? | 11% | 8% | ? | ? | -6%
CC(=O)Nc1ccccc1NS(=O)(=O)c1ccccc1NO | nt | nt | 1% | nt | -21% | nt
Nc1cccnc1Sc1ccc(Cl)cc1 | -4% | -7% | 30% | 49%[12.7 µM] | -28% | 5%
CCNC(=S)N(CCc1c(C)[nH]c2ccc(F)cc12)Cc1cccnc1 | -25% | 19µM* | ? | ? | ? | 0%
N#CC1=C2SCC(O)(c3ccccc3)N2C(=O)CC1c1ccccc1 (centres undefined) | ? | -12% | 12% | 40µM* | -33% | 56µM*
Cc1ccccc1OCC(=O)Nc1ccccc1-c1ccccc1NC(=O)COc1ccccc1C | -8% | -9% | 17% | 50µM* | -10% | 4%
CCOc1ccc(-n2c(SCC(=O)Nc3ccc4c(c3)OCCO4)nc3c([nH]c4ccccc43)c2=O)cc1 | 28% | nt | 43%[57 µM] | 15%[59 µM] | -21% | nt
COc1ccc(CNCCNC(=O)c2cccs2)cc1OC | nt | 6% | ? | 11µM* | 20µM* | -8%
NC(=O)CSc1nnc2ccc(-c3ccc(F)cc3)nn12 | -22% | 15µM* | 14% | -14% | -24%[11.4 µM] | -16%
Nc1nc(=S)c2[nH]c(=S)[nH]c2[nH]1 | nt | ? | -16%[57 µM] | nt | 3.2µM* | nt
CCc1ccc(NC(=O)Cn2c(=O)n(Cc3ccc4c(c3)OCO4)c(=O)c3oc4ccccc4c32)cc1 | -26% | nt | 37% | -4%[59 µM] | 1% | nt
CCCCCc1cc(=O)oc2c(C(CCN3CCN(c4ccccc4)CC3)c3ccc(N(C)C)cc3)c(OC)cc(OC)c12 (centres undefined) | 6.3µM* | 1% | ? | ? | 22µM* | -2%
CCCCc1ccc(NC(=O)CSc2nc(=O)n(CCN(CC)CC)c3c2CCC3)cc1 | -1% | -10% | 8% | 50µM* | -34% | nt
CN(C)S(=O)(=O)c1ccc(N2CCCC2)c(C(=O)NNC(=O)COc2cccc(F)c2)c1 | -4% | -6% | 38% | 21%[12.7 µM] | -7% | nt
O=C(O)c1cccc(NC(=O)c2ccc(S(=O)(=O)c3ccccc3)cc2)c1 | -9% | -6% | 33% | -8%[59 µM] | -12% | 8%
CCC(C)NCCCOc1c(C)cc(C)cc1Br (centres undefined) | 79µM* | -11% | -36% | 8.9µM* | ? | ?
C[C@@H]1CN([C@@H](C)CO)C(=O)c2cc(C#CCN(C)C)cnc2O[C@H]1CN(C)Cc1ccc2c(c1)OCO2 | nt | -7% | nt | nt | nt | nt
CC1=C(C(=O)Nc2ccccc2)C(C(C)C)n2nc(SCc3ccccc3C)nc2N1 (centres undefined) | 0% | nt | 33% | 21%[59 µM] | -4% | nt
COCCN(C(=O)C1CCN(C(=O)c2ccccc2C)CC1)c1c(N)n(CC(C)C)c(=O)[nH]c1=O | ? | ? | -12% | 1.6µM* | 89µM* | nt
O=C(NNC(=O)c1ccccc1Br)c1ccc2nc[nH]c2c1 | 50µM* | -19% | -7% | nt | ? | 12%
COCCC(=O)N1CCC(Oc2ccc(C(=O)N(C)C(C)c3ccon3)cc2)CC1 (centres undefined) | -3% | 27µM* | -5% | 9% | ? | 4%
Cc1onc(-c2ccccc2)c1C(=O)N(C)CC(=O)Nc1ccc(F)c(F)c1F | nt | 1% | 53% | nt | -12% | nt
SMILES | BAZ2B block | PLK1 PBD block | HP1b binding inh | G9a inh | JMJD2A Tudor | Sfp PPTase inh
CSC1=C(C#N)C(CC(C)C)C(C(C)=O)=C(C)N1 (centres undefined) | 6% | -17% | 53% | 50µM* | 12% | 9%
COc1cccc(OCc2cc(/C=N/Nc3ccc(C(=O)O)cc3)ccc2OC)c1 | 56µM* | ? | 16% | ? | 56µM* | -5%
COc1cc(Br)cc(/C=N/NC(=O)Cc2ccccc2)c1O | nt | -4% | 36% | nt | -16% | nt
O=C(NN=C1CCCC1)c1ccccc1[N+](=O)[O-] | -1% | 0% | 48% | nt | -5% | -3%
COc1ccc2cc3cc(C(=O)NCCc4ccccc4)sc3nc2c1Cl | -2% | nt | 20%[57 µM] | -2%[59 µM] | -10% | nt
CC1CN(c2oc(Cc3cccc4ccccc34)nc2C#N)CC(C)O1 (centres undefined) | ? | 2% | -47% | 25µM* | ? | -15%
CO/N=C(/C(=O)N[C@@H]1C(=O)N2C(C(=O)O)=CCS[C@H]12)c1cnc(N)s1 | 6% | nt | nt | nt | nt | 79µM*
COC(=O)CCC(=O)OC1(C)C(=O)C2=CN(Cc3ccc(OC)cc3)C(c3ccc(OC)cc3)=CC2=C(Br)C1=O (centres undefined) | nt | ? | ? | nt | 50µM* | 5%
Cc1oc(-c2ccccc2)nc1Cn1c(=O)cc(-c2ccccc2)c2c(C)nn(C)c21 | ? | nt | -6% | -13%[59 µM] | -25% | nt
COc1ccc(C(NC(=O)/C=C/c2ccco2)c2ccc(OC)c(OC)c2)cc1 (centres undefined) | ? | 1% | -1% | 18µM* | -16% | 20µM*
Cc1cccc(C)c1NC(=O)CN(C)C(=O)CC1Sc2ccccc2NC1=O (centres undefined) | 9% | -5% | 23% | 10% | -9% | nt
O=C(Nc1ccccc1)Nc1nnc(Cc2ccccc2F)s1 | 2% | -5% | 24% | 17% | 4% | -5%
Cc1ccsc1C1Nc2ccc3ncccc3c2C2=C1C(=O)CC(C)(C)C2 (centres undefined) | -5% | -8% | -3% | -1% | -28% | 9%
Cc1cc(O)c(C(C)C)cc1N=Nc1ccccc1C(=O)O | ? | -4% | ? | 40µM* | ? | 6%
CC(=O)Nc1ccc(S(=O)(=O)N(Cc2cccnc2)Cc2cc3ccccc3[nH]c2=O)cc1 | -17% | -10% | 29% | 19% | 11% | 3%
O=C(CNC(=O)c1nc[nH]c1C(=O)NCC(=O)OCc1ccccc1)OCc1ccccc1 | ? | -14% | 30% | nt | ? | 17%
Cc1ccc(S(=O)(=O)NC(C(=O)Oc2ccc3c(C(F)(F)F)cc(=O)oc3c2)c2ccccc2)cc1 (centres undefined) | 3% | -8% | 39% | 7.1µM* | -9% | -12%
CN1CCCCc2c1[nH]c1ccccc1c2=O | 11% | -13% | 62% | 7%[12.7 µM] | -12%[11.4 µM] | -3%
Cc1ccc(N2C(=O)N(CC(=O)N3c4ccccc4CC3C)C(=O)C2C)cc1 (centres undefined) | -5% | -9% | 16% | 45µM* | -16% | nt
O=C(CNC(=O)c1ccncc1)OC(C(=O)Nc1cc(C(F)(F)F)ccc1Cl)c1ccccc1 (centres undefined) | nt | nt | nt | nt | -19% | nt
CN(C)c1ccc(NC(=O)c2cnsn2)cc1 | -20% | -12% | -6% | 50µM* | ? | -5%
